Assay [1] has as its system Human papillomavirus type 1a protein E7 (residues 44-93). The experiment in a line: small molecules binding HPV E7 44-93 – biochemical, small-molecule microarray, residues 44-93, 635 nm fluorescence, primary screen (AID 1108).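 Note: E7 fragment applied at 1 µg/mL in TBST for 1 h at 4 C; score combines spot fluorescence with its signal to noise ratio.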 The note with it: fluorescence 635 nm, higher = more signal.
The nature of assay [2]: hepatitis C replication reporter changes, two-sided – Huh7 cells, luciferase reporter, HCV replication inhibitor project, primary screen (AID 1109).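 Note: huh7 hepatoma cells harbouring a luciferase neomycin HCV replicon reporter; luciferase luminescence as measure of HCV replicon replication; test concentration not given here.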 The note with it: Huh7 HCV replicon luciferase reporter, 48 h; higher = more signal. A general note: Reporter assays use an easily measured gene product as a stand-in for the process of interest.
In assay [3] the target is Left-right determination factor 2 (Homo sapiens) (UniProt O00292). Put plainly: small molecules binding LEFTY2 protein – biochemical, small-molecule microarray, 635 nm fluorescence scan, primary screen (AID 1110). Conditions: higher = more signal.
Sequence of Left-right determination factor 2 (Homo sapiens) (O00292 whole entry, looked up): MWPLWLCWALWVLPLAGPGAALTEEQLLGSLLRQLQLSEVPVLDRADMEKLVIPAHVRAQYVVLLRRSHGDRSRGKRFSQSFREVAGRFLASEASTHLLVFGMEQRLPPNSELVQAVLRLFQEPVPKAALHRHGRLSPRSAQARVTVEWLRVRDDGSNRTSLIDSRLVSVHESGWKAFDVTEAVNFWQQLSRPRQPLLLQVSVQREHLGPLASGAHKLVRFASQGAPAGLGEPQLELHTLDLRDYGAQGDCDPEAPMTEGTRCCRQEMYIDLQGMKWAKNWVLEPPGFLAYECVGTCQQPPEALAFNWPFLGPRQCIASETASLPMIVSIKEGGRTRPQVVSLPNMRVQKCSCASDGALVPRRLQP
The target of assay [4] is Calmodulin-1 (Homo sapiens) (UniProt P0DP23). Put plainly: small molecules binding calmodulin-1 with EGTA – biochemical, small-molecule microarray, Cy5-labelled CALM1, profiling panel (AID 1111).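 Note: labelled calmodulin applied in Tris saline Tween buffer holding calcium plus EGTA and DTT.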 Conditions: Cy5-CALM1 binding fluorescence, higher = more signal.
Assay [5] has the same target. Put plainly: small molecules binding Ca-loaded calmodulin-1 – biochemical, small-molecule microarray, Cy5-labelled CALM1, plus calcium, artefact control for SMM control-protein annotation, profiling panel (AID 1112).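 Note: score merges spot fluorescence with signal to noise from triplicate slides.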 Conditions: Cy5-CALM1 binding fluorescence, higher = more signal.
A short description of assay [6]: probe aWnt5a binding to arrayed compounds – biochemical, biotinylated probe, 635/667 nm fluorescence, primary screen (AID 1113).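 Note: score merges 667 nm fluorescence intensity with signal-to-noise per printed feature.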 Conditions: small-molecule microarray, higher = more signal.
Assay [7] in a line: probe aShh binding to arrayed compounds – biochemical, biotinylated probe, 635/667 nm fluorescence, primary screen (AID 1114).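 Note: probe is biotin-labelled aShh protein from a stem cell growth factor screen; measures binding of labelled protein to compounds printed on the slide; score merges feature fluorescence at 667 nm with signal-to-noise.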 Conditions: small-molecule microarray, higher = more signal.
The nature of assay [8]: probe aNog binding to arrayed compounds – biochemical, biotinylated probe, 635/667 nm fluorescence, primary screen (AID 1115).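 Note: probe is biotinylated aNog protein used at 0.15 µg/mL for 1 h at 4 C; z-score combines 667 nm fluorescence of each spot with its signal to noise.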 The note with it: small-molecule microarray, higher = more signal.
In assay [9] the target is Torsin-1A-interacting protein 1 (Homo sapiens) (UniProt Q5JTV8). The experiment in a line: compound microarray binding of lysate hLAP1 – cell lysate, small-molecule microarray, COS7 lysate, 635/667 nm fluorescence, primary screen (AID 1116). The note with it: 635 nm fluorescence, higher = more signal.
Sequence of Torsin-1A-interacting protein 1 (Homo sapiens) (Q5JTV8 whole entry, looked up): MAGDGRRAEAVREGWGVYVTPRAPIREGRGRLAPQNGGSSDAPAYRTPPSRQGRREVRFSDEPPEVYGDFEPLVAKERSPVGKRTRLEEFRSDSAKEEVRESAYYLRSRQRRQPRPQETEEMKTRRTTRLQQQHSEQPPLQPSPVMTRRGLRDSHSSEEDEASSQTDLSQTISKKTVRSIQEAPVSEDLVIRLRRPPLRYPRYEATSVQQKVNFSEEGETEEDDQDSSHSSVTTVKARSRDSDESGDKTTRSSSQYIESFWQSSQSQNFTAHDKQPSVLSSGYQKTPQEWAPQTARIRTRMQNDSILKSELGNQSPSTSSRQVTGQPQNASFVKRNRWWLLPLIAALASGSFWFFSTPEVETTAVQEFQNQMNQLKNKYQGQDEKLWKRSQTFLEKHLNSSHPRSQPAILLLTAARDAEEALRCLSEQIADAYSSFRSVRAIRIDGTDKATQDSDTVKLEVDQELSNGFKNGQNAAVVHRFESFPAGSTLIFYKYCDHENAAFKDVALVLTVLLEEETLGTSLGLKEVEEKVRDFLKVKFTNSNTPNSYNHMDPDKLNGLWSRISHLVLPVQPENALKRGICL
Assay [10] addresses Alpha-bungarotoxin (Bungarus multicinctus) (UniProt P60615). The experiment in a line: compounds binding labelled alpha-BTX control protein – biochemical, small-molecule microarray, Alexa647 label, 635/667 nm fluorescence, artefact control for SMM control protein annotation, profiling panel (AID 1117). Conditions: alpha-BTX-A647 binding fluorescence, higher = more signal.
In the next assay the target is Albumin (Bos taurus) (UniProt P02769). The experiment in a line: compounds binding labelled BSA control protein – biochemical, small-molecule microarray, Alexa647 label, 635/667 nm fluorescence, artefact control for SMM control protein annotation, profiling panel (AID 1118).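 Note: score merges 667 nm emission intensity and signal-to-noise per printed compound spot.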 Conditions: BSA-A647 binding, fluorescence 635 nm, higher = more signal.
Sequence of Albumin (Bos taurus) (P02769 whole entry, looked up): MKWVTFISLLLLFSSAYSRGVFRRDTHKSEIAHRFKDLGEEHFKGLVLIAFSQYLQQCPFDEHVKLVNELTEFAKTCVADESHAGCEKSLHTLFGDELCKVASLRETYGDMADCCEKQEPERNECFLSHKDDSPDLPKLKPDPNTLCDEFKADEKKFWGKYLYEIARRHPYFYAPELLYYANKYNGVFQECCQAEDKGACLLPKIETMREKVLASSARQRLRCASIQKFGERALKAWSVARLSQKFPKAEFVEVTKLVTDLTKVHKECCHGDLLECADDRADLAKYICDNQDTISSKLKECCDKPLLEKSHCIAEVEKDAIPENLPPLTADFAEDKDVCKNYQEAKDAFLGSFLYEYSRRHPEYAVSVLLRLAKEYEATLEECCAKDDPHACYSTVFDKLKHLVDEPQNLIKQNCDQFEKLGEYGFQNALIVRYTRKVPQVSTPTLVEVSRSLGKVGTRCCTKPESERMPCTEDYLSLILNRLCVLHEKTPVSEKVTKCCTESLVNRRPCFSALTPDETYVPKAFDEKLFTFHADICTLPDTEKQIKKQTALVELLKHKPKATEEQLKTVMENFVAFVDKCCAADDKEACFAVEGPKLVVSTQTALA
Assay [11] can be described thus: probe aXIP binding to arrayed compounds – biochemical, NeuroSMM set, 635/667 nm fluorescence, primary screen (AID 1119).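 Note: probe is the protein aXip251-270 applied at 1 µg/mL to compound-printed slides; binding of probe to printed compounds measured as 667 nm fluorescence plus signal to noise.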 Conditions: small-molecule microarray, higher = more signal, called active from +8 up or from −8 down.
A short description of assay [12]: probe aNOTCH3 binding on compound microarray – biochemical, small-molecule microarray, 635/667 nm fluorescence, primary screen (AID 1120).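 Note: probe is a biotin-tagged antibody raised against NOTCH3 rather than NOTCH3 protein; score merges spot fluorescence near 667 nm with spot signal to noise.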 Conditions: higher = more signal.
A short description of assay [13]: probe aNOTCH2 binding on compound microarray – biochemical, small-molecule microarray, 635/667 nm fluorescence, primary screen (AID 1121).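 Note: score merges feature fluorescence read at 667 nm with its signal to noise.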 The note with it: higher = more signal.
In assay [14] the target is Carbonic anhydrase 2 (Homo sapiens) (UniProt P00918). Put plainly: compounds binding carbonic anhydrase 2 – biochemical, small-molecule microarray, Alexa647-labelled CAII, profiling panel (AID 1122). The note with it: CAII-A647 binding fluorescence, higher = more signal.
Assay [15] can be described thus: COS7 lysate on small-molecule microarray, probe aHis, 635 nm (AID 1123).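 Note: z-score combines 667nm fluorescence intensity with signal-to-noise per printed compound spot.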 The note with it: COS7 cell lysate, fluorescence, higher = more signal.
Assay [16] in a line: probe aLAP1 signal on lysate-treated microarray – cell lysate, small-molecule microarray, COS7 lysate, primary screen (AID 1124).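 Note: lysate comes from COS7 cells expressing LAP1 and is applied at 0.3 µg/mL; score merges spot fluorescence near 667 nm with signal-to-noise over triplicate slides.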 Conditions: probe aLAP1, fluorescence, higher = more signal.
For another assay, the system named is Sam68 (KHDRBS1). The experiment in a line: compounds binding KHDRBS1 protein – biochemical, small-molecule microarray, 635 nm fluorescence, primary screen (AID 1125).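 Note: score merges 667 nm channel intensity with signal to noise over triplicate slides.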 Conditions: higher = more signal.
Assay [17] concerns Chordin-like protein 2 (CHRDL2). The experiment in a line: compounds binding chordin-like 2 – biochemical, small-molecule microarray, 635 nm fluorescence, primary screen (AID 1126).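 Note: printed compound slides probed with Chrdl2 protein at 4 µg/mL for 1 h at 4 C; score merges 667 nm emission intensity with signal to noise over three replicate slides.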 The note with it: fluorescence 635 nm, higher = more signal.
Assay [18] addresses Concanavalin-A (Canavalia ensiformis) (UniProt P02866). Put plainly: compounds binding concanavalin A lectin – biochemical, small-molecule microarray, Alexa647 label, 635 nm, artefact control for SMM control protein annotation, primary screen (AID 1127).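 Note: z combines 667 nm emission intensity with signal-to-noise across three replicate slides.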 Conditions: ConA-A647 binding fluorescence, higher = more signal.

Activity calls are given as the source filed them.

Sequence of Concanavalin-A (Canavalia ensiformis) (P02866 whole entry, looked up): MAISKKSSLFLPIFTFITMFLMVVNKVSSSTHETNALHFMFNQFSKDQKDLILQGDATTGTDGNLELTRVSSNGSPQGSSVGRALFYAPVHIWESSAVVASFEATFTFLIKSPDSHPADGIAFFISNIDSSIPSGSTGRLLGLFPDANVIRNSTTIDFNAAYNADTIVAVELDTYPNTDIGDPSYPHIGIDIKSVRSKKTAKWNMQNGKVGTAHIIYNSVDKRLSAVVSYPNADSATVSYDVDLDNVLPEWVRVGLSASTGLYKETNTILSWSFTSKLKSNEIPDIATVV
Sequence of Alpha-bungarotoxin (Bungarus multicinctus) (P60615 whole entry, looked up): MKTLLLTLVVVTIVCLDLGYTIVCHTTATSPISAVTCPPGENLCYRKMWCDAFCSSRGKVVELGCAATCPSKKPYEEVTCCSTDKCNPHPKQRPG

On to `COc1ccc(C#Cc2ccc3c(c2)[C@]2(C(=O)N3)[C@H](c3ccc(O)cc3)N3[C@H](c4ccccc4)[C@H](c4ccccc4)OC(=O)[C@H]3[C@@H]2C(=O)NC[C@H](O)c2ccccc2)cc1`, for which the composite z-score in assay [1] was 1.33; in assay [3], 0.0197; in [4], 0.199; in assay [5], 0.689; in [6] it was 0.164; in assay [7], -0.138. For the same compound, the composite z-score in assay [8] is 0.305; in [9] it was 0.818; in assay [10] it was 1.26; with Albumin (Bos taurus), 0.363; in assay [12], 0.0319; in assay [13] it was -0.189. Further, the composite z-score is 0.295 in assay [14]; 2.78 in assay [15]; 0.0766 in assay [16]; 0.81 in the assay with Sam68 (KHDRBS1); 0.0813 in assay [17]; 1.17 in [18]. This compound also registered a z-score in assay [2] of -1.63. Besides, the composite Z-score in assay [11] was -0.118 (inactive).

For the compound `CCCCC=C[C@@H](NC(=O)c1cccs1)c1ccccc1`, the composite z-score in assay [1] is 0.861; in assay [3], -0.286; in assay [4], 0.524; in [5], 0.906; in assay [6], -0.124; in [7] it was 0.166. The composite z-score in assay [8] was -0.269; in assay [9], 0.159; in assay [10], 0.748; with Albumin (Bos taurus), 0.84; in assay [12], 0.0435; in [13] it was -0.0116. Further, the composite z-score in assay [14] was 0.251; in assay [15] it was 1.35; in assay [16] it was 0.369; with Sam68 (KHDRBS1) it was 0.839; in assay [17] it was -0.406; in assay [18], 0.499. The same compound displayed a z-score in assay [2] of -2.74. Also, in assay [11], the composite Z-score is -0.544 (inactive).

Turning to `CN1C(=O)C2C=CC(C(O)c3ccccn3)N(Nc3ccccc3)C2C1=O` (stereo not given), the composite z-score in [1] is 0.409; in [3], 0.129; in assay [4], -0.163; in assay [5] it was -0.408; in assay [6], -0.0647; in assay [7], 0.318. Moreover, the composite z-score is 0.266 in [8]; 0.353 in assay [9]; 0.476 in assay [10]; -0.0756 with Albumin (Bos taurus); 0.0711 in assay [12]; -0.14 in [13]. The composite z-score in [14] came to 0.727; in assay [15], 0.446; in assay [16], 0.456; in the assay with Sam68 (KHDRBS1), 0.656; in [17], 0.288; in assay [18], 0.37. In assay [2], this compound yielded a z-score of 0.0435. For the same compound, in assay [11], the composite Z-score is 0.0956 (inactive).

For `O=C1C[C@]2(c3ccc([N+](=O)[O-])cc3)C(=O)N(CC(F)(F)F)c3cc(CO)ccc3[C@H]2N1CC12CC3CC(CC(C3)C1)C2`, the composite z-score is 0.193 in assay [1]; -0.211 in [3]; -0.28 in assay [4]; -0.285 in assay [5]; -0.147 in assay [6]; -0.229 in [7]. Further, the composite z-score was -0.364 in assay [8]; -0.371 in assay [9]; 0.224 in assay [10]; -0.0746 with Albumin (Bos taurus); -0.0362 in [12]; -0.168 in assay [13]. The composite z-score in assay [14] is 0.499; in assay [15], 1.15; in [16], -0.221; in the assay on Sam68 (KHDRBS1), -0.0575; in [17], 0.167; in [18], 0.556. In assay [2], this compound displayed a z-score of -0.156. Also, in [11], the composite Z-score is -0.171 (inactive).

`COCCOC(=O)N1C(=O)[C@@]2(c3cc(C#CCNC(N)=O)ccc31)[C@H](c1ccc(O)cc1)N1[C@H](c3ccccc3)[C@H](c3ccccc3)OC(=O)[C@H]1[C@@H]2C(=O)Nc1nc2ccccc2s1`: the composite z-score in assay [1] was 0.793; in assay [3], 0.691; in [4], 1.41; in assay [5], 0.707; in assay [6], -0.0242; in assay [7], -0.0626. The composite z-score is 0.167 in assay [8]; 0.0164 in [9]; 1.1 in [10]; 0.0631 with Albumin (Bos taurus); 0.111 in assay [12]; -0.0432 in assay [13]. The composite z-score is 0.266 in assay [14]; 1.17 in [15]; 0.243 in [16]; 0.942 in the assay with Sam68 (KHDRBS1); 0.554 in assay [17]; 1.09 in assay [18]. The same compound returned a z-score in assay [2] of 0.171. For the same compound, the composite Z-score in assay [11] is -0.162 (inactive).

Consider `COc1c(C)cc(-c2cc3c(c(-c4ccc(Oc5ccccc5)cc4)n2)[Si](C(C)C)(C(C)C)OC3)cc1C`, for which the composite z-score in assay [1] was -0.0076; in [3] it was -0.0065; in assay [4], 0.354; in assay [5], 0.777; in [6], -0.0721; in assay [7], -0.138. The composite z-score in assay [8] was -0.111; in assay [9], -0.0839; in [10], 0.327; in the assay with Albumin (Bos taurus), -0.237; in [12] it was 0.0208; in assay [13] it was 0.0016. The composite z-score is -0.229 in [14]; -0.202 in assay [15]; 0.151 in [16]; -1.07 in the assay with Sam68 (KHDRBS1); -0.206 in assay [17]; -0.52 in [18]. Also, the z-score in assay [2] was -0.382. For the same compound, the composite Z-score in assay [11] was -0.591 (inactive).

For the origin of these results see PubChem BioAssay.
